Measured values as given in PubChem BioAssay (NCATS).
Records with an inconclusive call do not appear. Entries that show only a call come without a potency. Active and inactive are the calls of the source. Calls come from the whole dose curve; as a rule, active = well fitted curve in the direction sought with a large enough effect; inconclusive = small, poorly fitted or top-dose-only effect, or another doubt; inactive = no such curve, though single readings can be large; an effect the other way counts as inactive or inconclusive.

Key:
[1] = biological target: Aldehyde dehydrogenase, mitochondrial (Homo sapiens) (UniProt P05091); test: qHTS for Inhibitors of the Aldehyde Dehydrogenase Family (ALDH2) Primary screen (AID 2061308); note: nearly all actives have a fitted effect of over 55% in size
[2] = biological target: Retinaldehyde dehydrogenase 3 (Homo sapiens) (UniProt P47895); test: qHTS for Inhibitors of the Aldehyde Dehydrogenase Family (ALDH1A3) Primary screen (AID 2061315)

Compound: C=CCNc1oc(-c2ccc(F)cc2)nc1C#N
- Potency [1]: inactive
- Potency [2]: inactive

Compound: Cn1c2cc(C=O)sc2c2cnn(Cc3ccccc3F)c(=O)c21
- Potency [1]: inactive
- Potency [2]: inactive

Compound: COc1ccc(C(CC(=O)N2CC(C)CC(C)C2)c2c(O)cc(OC)cc2OC)cc1 (configuration not stated)
- Potency [1]: inactive
- Potency [2]: inactive

Compound: CC(C)(C)NS(=O)(=O)c1cccc(-c2nnc(SCC(=O)Nc3ccc(C(=O)O)cc3)n2-c2ccc(F)cc2)c1
- Potency [1]: inactive
- Potency [2]: inactive

Compound: CCOC(=O)c1cc2c([nH]1)CCCC2=O
- Potency [1]: inactive
- Potency [2]: inactive

Compound: COc1ccc(S(=O)(=O)Nc2ccc(C)c(C)c2)cc1
- Potency [1]: inactive
- Potency [2]: inactive

Compound: Cc1ccc(-c2nn3c(C)nnc3s2)cc1NC(=O)c1ccc(-c2cccc(Cl)c2)o1
- Potency [1]: inactive
- Potency [2]: inactive

Compound: O=[S+]([O-])(c1ccc2c(c1)OCCO2)N1CCN([S+](=O)([O-])c2ccccc2Br)CC1
- Potency [1]: inactive
- Potency [2]: inactive

Compound: O=C(OCC#CCSc1nnc(-c2cccc3ccccc23)o1)c1cc(F)c(F)c(F)c1
- Potency [1]: inactive
- Potency [2]: inactive

Compound: c1nc(NCC2CCCC2)c2cc(-c3ccc4c(c3)OCO4)ccc2n1
- Potency [1]: inactive
- Potency [2]: inactive

Compound: COc1cc(O)c(C(CC(=O)N2CCCC(COc3ccc(F)cc3)C2)c2ccc3c(c2)OCO3)c(OC)c1 (configuration not stated)
- Potency [1]: inactive
- Potency [2]: inactive

Compound: CC1OC2O[C@H]3[C@@H](OCC(O)[C@H]3O)OC(=O)C34CCC(C)(C)CC3C3=CCC5C6(C)CC(O)C(OC7OC(CO)C(O)C(O)C7O[C@@H]7OC[C@H](OC(=O)CC(C)(O)CC(=O)OC1C(OC1OCC(O)C(O)C1O)C2O)[C@@H](O)[C@H]7O)C(C)(CO)C6CCC5(C)C3(C)CC4 (some centres not stated)
- Potency [1]: inactive
- Potency [2]: inactive

Compound: O=[S+]([O-])(c1ccc2c(c1)OCCO2)N1CCN([S+](=O)([O-])c2c(F)cc(O)cc2F)CC1
- Potency [1]: inactive
- Potency [2]: inactive

Compound: O=S(=O)(Nc1nccs1)c1ccc(NCc2cc(Cl)ccc2O)cc1
- Potency [1]: inactive
- Potency [2]: inactive

Compound: Cc1ccc(-c2ccc(=O)n(C(C)C)n2)cc1
- Potency [1]: inactive
- Potency [2]: inactive

Compound: COc1cc(Nc2nc(-c3ccncc3)nc3ccccc23)ccc1NS(C)(=O)=O
- Potency [1]: inactive
- Potency [2]: inactive

Compound: CC(C)c1ccccc1-c1ncc(F)c(NC2(c3ccc(-c4cccnc4)cc3)CC2)n1
- Potency [1]: inactive
- Potency [2]: inactive

Compound: CCOC(=O)c1ccc(-n2cnc3c(c2=N)C(c2cccc(OC)c2)c2c(ccc4ccccc24)O3)cc1 (configuration not stated)
- Potency [1]: inactive
- Potency [2]: inactive

Compound: Cc1ccc(OCCn2c(CCNC(=O)c3ccccc3C)nc3ccccc32)cc1
- Potency [1]: inactive
- Potency [2]: inactive

Compound: O=C(/C=C/c1cccs1)Nc1cccc([S+](=O)([O-])Nc2ccccc2F)c1
- Potency [1]: inactive
- Potency [2]: inactive

Compound: Cc1cc2c(s1)c1cnn(Cc3ccc(SC(F)(F)F)cc3)c(=O)c1n2C
- Potency [1]: inactive
- Potency [2]: inactive

Compound: Cc1ccccc1C(C(=O)NC1CCCCC1)N(C(=O)Cn1cnc2ccccc21)c1cccc(F)c1 (configuration not stated)
- Potency [1]: inactive
- Potency [2]: inactive

Compound: CCSC1=NS(=O)(=O)c2ccccc21
- Potency [1]: inactive
- Potency [2]: inactive

Compound: O=C(Nc1ccc(Cl)c(Cl)c1)Nc1nnc(-c2cccnc2)s1
- Potency [1]: inactive
- Potency [2]: inactive

Compound: O=C(OCC#CCSc1nnc(-c2cccc3ccccc23)o1)c1ccsc1
- Potency [1]: inactive
- Potency [2]: inactive

Compound: Cn1nnnc1Sc1ncnc2scc(-c3ccccc3F)c12
- Potency [1]: inactive
- Potency [2]: inactive

Compound: CCOc1ccc(C(=O)Oc2ccc(-c3nc4ccccc4[nH]3)cc2)cc1[N+](=O)[O-]
- Potency [1]: inactive
- Potency [2]: inactive

Compound: Cc1ccc(S(=O)(=O)Nc2ccncc2C(=O)Nc2nc(-c3ccccc3)cs2)cc1
- Potency [1]: inactive
- Potency [2]: inactive

Compound: N#Cc1nc(NCCCCO)nc(Nc2ccccc2)n1
- Potency [1]: inactive
- Potency [2]: inactive

Compound: N#Cc1nc(Nc2cc(F)cc(F)c2)nc(NC2CCCC2)n1
- Potency [1]: inactive
- Potency [2]: inactive

Compound: COc1ccc(OC)c(C2=Nn3c(nnc3-c3ccccc3OC)SC2)c1
- Potency [1]: inactive
- Potency [2]: inactive

Compound: Cc1cc(C)n2ncc(C(=O)N3CCCC3)c2n1
- Potency [1]: inactive
- Potency [2]: inactive

Compound: COc1cc(O)c(C(CC(=O)N2CCC(C)CC2)c2ccc3c(c2)OCO3)c(OC)c1 (configuration not stated)
- Potency [1]: inactive
- Potency [2]: inactive

Compound: Cc1cc(C)nc(NC(=S)N2CCN(c3ccc(Cl)cc3[N+](=O)[O-])CC2)c1
- Potency [1]: inactive
- Potency [2]: inactive

Compound: CC(=O)Nc1sc2c(c1-c1ccc(-c3nn[nH]n3)cc1)CCNC2
- Potency [1]: inactive
- Potency [2]: inactive

Compound: COc1cccc(CNc2ccc(S(=O)(=O)Nc3ccccc3)cc2)c1O
- Potency [1]: inactive
- Potency [2]: inactive

Compound: Cc1ccnc(NC(=S)Nc2cccc(C(F)(F)F)c2)c1
- Potency [1]: inactive
- Potency [2]: inactive

Compound: CCOC(=O)CCc1cc(F)c(S(=O)(=O)N2CCN(S(=O)(=O)c3ccc4c(c3)OCCO4)CC2)cc1F
- Potency [1]: inactive
- Potency [2]: inactive

Compound: Oc1ccc(CCc2c(F)cccc2F)c2cccnc12
- Potency [1]: inactive
- Potency [2]: inactive

Compound: C=C(C(=O)O)[C@@H]1CC[C@@]2(C)CC[C@H](O)[C@@]2(C(C)=O)C1
- Potency [1]: inactive
- Potency [2]: inactive

Compound: COc1cc(O)c(C(CC(=O)N2CCCC(C#N)C2)c2ccc3c(c2)OCO3)c(OC)c1 (configuration not stated)
- Potency [1]: inactive
- Potency [2]: inactive

Compound: CCOc1cc(F)c(CCNC(=O)c2cc3sccc3n2Cc2ccccc2)cc1OCC
- Potency [1]: inactive
- Potency [2]: inactive

Compound: O=S(=O)(NCc1ccccc1)c1ccc(O)c2ncccc12
- Potency [1]: inactive
- Potency [2]: inactive

Compound: CC(=O)Nc1cccc(OC2=NS(=O)(=O)c3ccccc32)c1
- Potency [1]: inactive
- Potency [2]: inactive

Compound: N#Cc1c(-c2cc(C(F)(F)F)cc(C(F)(F)F)c2)no[n+]1[O-]
- Potency [1]: inactive
- Potency [2]: inactive

Compound: Cc1cc2c(s1)c1cnn(Cc3cccc(Br)c3)c(=O)c1n2C
- Potency [1]: inactive
- Potency [2]: inactive

Compound: O=C(Nc1ccc(S(=O)(=O)Nc2nccs2)cc1)c1ccncc1
- Potency [1]: inactive
- Potency [2]: inactive

Compound: COC(=O)c1sc2c(c1-c1nc3ccccc3s1)CCNC2
- Potency [1]: inactive
- Potency [2]: inactive

Compound: COc1cc(F)c(S(=O)(=O)N2CCN(S(=O)(=O)c3ccc4c(c3)OCCO4)CC2)c(F)c1
- Potency [1]: inactive
- Potency [2]: inactive

Compound: Cc1noc(C)c1-c1ccc2ncnc(NC(C)c3ccco3)c2c1 (configuration not stated)
- Potency [1]: inactive
- Potency [2]: inactive

Compound: CC(=O)Nn1c(C)nc2sc3c(c2c1=O)CCNC3
- Potency [1]: inactive
- Potency [2]: inactive

Compound: Cc1cc(-c2nc(Nc3ccc(F)c(F)c3)c3ccccc3n2)ccn1
- Potency [1]: inactive
- Potency [2]: inactive

Compound: CCN(CC)CCCn1c(-c2ccccc2)nc2c(NCCOC)nc(C)nc21
- Potency [1]: inactive
- Potency [2]: inactive

Compound: COc1ccccc1-c1nc(NCc2ccc(-c3cccnc3)cc2)c2ccccc2n1
- Potency [1]: inactive
- Potency [2]: inactive

Compound: CCN1CCCC1Cn1c(-c2ccccc2)nc2c(NCCOC)nc(C)nc21 (configuration not stated)
- Potency [1]: inactive
- Potency [2]: inactive

Compound: Cc1ccc(NS(=O)(=O)c2cc3c(cc2/C=C/c2ccccc2)NC(=O)CO3)cc1C
- Potency [1]: inactive
- Potency [2]: inactive

Compound: COc1c/c(=C2\C=c3ccccc3=N2)[nH]/c1=C\c1[nH]c(C)cc1C
- Potency [1]: inactive
- Potency [2]: inactive

Compound: O=C(Nc1ccc(S(=O)(=O)Nc2ncc(-c3ccccc3)s2)cc1)c1ccc2ccccc2c1
- Potency [1]: inactive
- Potency [2]: inactive

Compound: OC[C@H]1O[C@@H](Oc2cccc3ccccc23)[C@H](O)[C@@H](O)[C@H]1O
- Potency [1]: inactive
- Potency [2]: inactive

Compound: O=C(Nc1ccc(Cl)c(C(F)(F)F)c1)Nc1cccc(-c2ccncc2)n1
- Potency [1]: inactive
- Potency [2]: inactive

Compound: O=C(CNC(=O)c1ccncc1)OC(C(=O)Nc1cc(C(F)(F)F)ccc1Cl)c1ccccc1 (configuration not stated)
- Potency [1]: inactive
- Potency [2]: inactive

Compound: COC1CC(=O)C23C(=O)NC(CC(C)C)C2C(C)C(C)=CC3/C=C(\C)CCC1O (configuration not stated)
- Potency [1]: inactive
- Potency [2]: inactive

Compound: O=C(Oc1cccnc1)c1cccs1
- Potency [1]: inactive
- Potency [2]: inactive

Compound: O=C(Nc1ccc(-c2nc3ccccc3[nH]2)cc1)c1ccc2ncccc2c1
- Potency [1]: inactive
- Potency [2]: inactive

Compound: Cc1c(P(=S)(c2ccccc2)c2ccccc2)[n+]2ccccc2n1CCCc1ccccc1
- Potency [1]: inactive
- Potency [2]: inactive

Compound: COc1ccc(-c2nnc3n2N=C(c2c(OC)cccc2OC)CS3)cc1OC
- Potency [1]: inactive
- Potency [2]: inactive

Compound: O=C1CCCC2=C1C(c1[nH]ncc1Cl)NC(=NCc1ccco1)N2 (configuration not stated)
- Potency [1]: inactive
- Potency [2]: inactive

Compound: CCOc1ccc(C(=O)Oc2ccc(-c3nc4ccccc4[nH]3)cc2)cc1
- Potency [1]: inactive
- Potency [2]: inactive

Compound: Cc1cc(N[S+](=O)([O-])c2cc3c(cc2F)NC(=O)CC3)ccc1Br
- Potency [1]: inactive
- Potency [2]: inactive

Compound: CCOC(=O)CCC(=O)Nc1ncnc2c1C(c1ccccc1)c1c(ccc3ccccc13)O2 (configuration not stated)
- Potency [1]: inactive
- Potency [2]: inactive

Compound: C#CCOc1ccc(C(C)=O)cc1-c1nnc2n1N=C(c1ccc(OC)c(O[C@@H]3CCOC3)c1)CS2
- Potency [1]: inactive
- Potency [2]: inactive

Compound: O=[S+]([O-])(c1ccc2c(c1)OCCO2)N1CCN([S+](=O)([O-])c2ccc(F)cc2Cl)CC1
- Potency [1]: inactive
- Potency [2]: inactive

Compound: Cc1nc(-c2ccc(S(=O)(=O)Nc3ccc(C)c(C)c3)s2)cs1
- Potency [1]: inactive
- Potency [2]: inactive

Compound: CC(=O)Nc1sc2c(c1C(=O)c1ccccc1)CCN(C(C)C)C2
- Potency [1]: inactive
- Potency [2]: inactive

Compound: Cc1ccnc(NC(=S)N2CCCc3ccc(C(F)(F)F)cc32)c1
- Potency [1]: inactive
- Potency [2]: inactive

Compound: O=C1CCCC2=C1C(c1[nH]ncc1Cl)N=C(Nc1nc3cc(Cl)ccc3o1)N2 (configuration not stated)
- Potency [1]: inactive
- Potency [2]: inactive

Compound: Cc1ccc([S+](=O)([O-])n2cc(-c3ccc(-c4ccccc4)cc3)c3ccccc32)cc1
- Potency [1]: inactive
- Potency [2]: inactive

Compound: Cc1ccc(OCCn2c(CCNC(=O)c3ccc[nH]3)nc3ccccc32)cc1
- Potency [1]: inactive
- Potency [2]: inactive

Compound: CCNc1nc(C#N)nc2c1ncn2-c1cc(F)cc(F)c1
- Potency [1]: inactive
- Potency [2]: inactive

Compound: Cc1ccc(-c2ccc(=O)n(CC(=O)N(C)C3CCCCCC3)n2)cc1
- Potency [1]: inactive
- Potency [2]: inactive

Compound: c1cncc(CNc2ccnc(-c3ccc4c(c3)OCO4)n2)c1
- Potency [1]: inactive
- Potency [2]: inactive

Compound: Cc1csc(CNc2ncnc3ccc(-c4cccnc4)cc23)c1
- Potency [1]: inactive
- Potency [2]: inactive

Compound: N#Cc1cccc(Nc2ncc(-c3cccc4ccccc34)o2)c1
- Potency [1]: inactive
- Potency [2]: inactive

Compound: Cn1nnnc1Sc1ncnc2scc(-c3cccc4c3sc3ccccc34)c12
- Potency [1]: inactive
- Potency [2]: inactive

Compound: Cc1ccc(-c2ccc(=O)n(CC(=O)N(C)CCc3ccco3)n2)cc1
- Potency [1]: inactive
- Potency [2]: inactive

Compound: Cn1nnnc1Sc1ncnc2scc(-c3ccc(C(F)(F)F)cc3)c12
- Potency [1]: inactive
- Potency [2]: inactive
